PostGolgi yeast: phenotypic screen on post-Golgi transport, primary screen; post-Golgi transport phenotypic cell assay; inhibition, % at 10 µM; actives 0.9% (n = 98,000);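 also: yeast cells grown in 1536-well plates; yeast grown about 18 h at 30C before absorbance read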
PLAP activator: PLAP enzyme activators, biochemical, luminescence, HTS. Alkaline phosphatase, placental type (Homo sapiens), P05187. AID 696, 2007. activation fold at 20 µM. purified PLAP enzyme, luminescent substrate read-out; active compounds read high. actives 1.2% (n = 96,000); in the data active = activation fold above about 2
D1 allo mod: D1 CRE-luciferase signal change, two-sided – cell-based, HEK293 D1, dopamine EC30, D1 allosteric modulator project, primary screen | D(1A) dopamine receptor (Homo sapiens), P21728 | B-score at 10 µM | actives 5.9% (n = 58,000) | dopamine EC30 potentiation; actives deviate in either direction;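 active = luminescence count or its row- and column-corrected plate score outside the 99.7% band of the plate's sample wells, on either side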
Cav3 T inh: Cav3.2 calcium influx blockers – cell-based, Fluo-4 calcium fluorescence, FDSS, MLSMR library, primary screen; Voltage-dependent T-type calcium channel subunit alpha-1H (Homo sapiens), O95180; Cav3.2-expressing cells; active compounds read low; B-score at 10 µM; actives 4% (n = 100,000); AID 449739, 2010;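 active = single-dose well whose peak fluorescence ratio is a statistical outlier from its plate by either plate-standardised score or position-corrected B-score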
DAT uptake mod: changed hDAT dopamine uptake under cocaine IC80, either direction, primary screen, cocaine antagonist project, cell-based, LLC-PK1 hDAT, [14C]-dopamine uptake, MLSMR; LLC-PK1 hDAT cells, [14C]-dopamine uptake with cocaine IC80; actives deviate in either direction; actives 1.3% (n = 110,000); B-score at 10 µM;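 active = Z score or B-score, a plate-position-corrected score, falls beyond the plate's 99.7% confidence bounds, in either direction; inactive = both scores lie inside the 99.7% bounds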;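 also: scored against the spread of the other compound wells on the same plate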
Target sequence (Q01959 whole entry, looked up): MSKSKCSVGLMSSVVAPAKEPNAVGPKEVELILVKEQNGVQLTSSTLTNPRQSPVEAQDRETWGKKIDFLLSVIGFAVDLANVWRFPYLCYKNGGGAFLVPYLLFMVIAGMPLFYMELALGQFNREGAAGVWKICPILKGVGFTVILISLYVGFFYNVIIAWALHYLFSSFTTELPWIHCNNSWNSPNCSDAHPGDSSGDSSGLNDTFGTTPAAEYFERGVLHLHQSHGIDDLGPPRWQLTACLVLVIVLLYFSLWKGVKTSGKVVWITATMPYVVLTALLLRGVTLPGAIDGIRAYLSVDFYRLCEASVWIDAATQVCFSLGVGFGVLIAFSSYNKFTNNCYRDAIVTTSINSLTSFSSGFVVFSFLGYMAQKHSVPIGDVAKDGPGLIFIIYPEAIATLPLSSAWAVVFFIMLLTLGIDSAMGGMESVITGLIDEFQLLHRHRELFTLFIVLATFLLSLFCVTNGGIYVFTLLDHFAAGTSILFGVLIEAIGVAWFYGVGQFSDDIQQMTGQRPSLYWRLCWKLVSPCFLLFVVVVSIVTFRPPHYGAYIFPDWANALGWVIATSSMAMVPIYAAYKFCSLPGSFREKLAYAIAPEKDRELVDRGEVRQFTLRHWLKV
PostGolgi ctrl: growth inhibition of yeast control strain, primary screen, counter-screen for post-Golgi transport modulator project; inhibition, % at 10 µM; actives 5% (n = 98,000); efflux-deficient yeast background strain, growth absorbance A615, 16 h
Active calls of the source: *; nt = no result shown. This is a sample that favours compounds with a hit; in the whole collection about 12% have one here. Rule as the data show it, unless noted: active = inhibition above about 30%; inactive = the rest.

SMILES	PostGolgi yeast	PLAP activator	D1 allo mod	Cav3 T inh	DAT uptake mod	PostGolgi ctrl
N#Cc1ccc(NC(=O)c2cc3cc4c5c(c3oc2=N)CCCN5CCC4)cc1	nt	nt	0.29	nt	nt	nt
Cc1cc(-n2c(C)cc(C(=O)CSc3ncnc4ccccc34)c2C)no1	0	1	-3.2*	-0.34	2.1	40*
C=C(C)C1CC=C(CN2CC(C)OC(C)C2)CC1 (stereo not drawn)	95*	1.8	nt	-0.76	0.21	17
COc1ccc2nc3oc(C(=O)N4CCN(c5cccc(C(F)(F)F)c5)CC4)cc3cc2c1	-1	1	-1.1	0.027	-0.7	2
Nn1cnnc1N/N=C/c1cc(Br)cc(Br)c1O	3	1.3	nt	nt	nt	11
CC1=C(C(=O)OCCOc2ccccc2)C(c2ccc(C)o2)C2=C(CC(C)(C)CC2=O)N1 (stereo not drawn)	-7	1.6	0.17	-7.1*	3.7*	0
COC(=O)c1cc(CSc2nnc(-c3ccccc3)c(-c3ccccc3)n2)oc1C	5	1.2	-0.2	-1.2	1.1	-6
COc1ccc(C(=O)Nc2ccc(S(=O)(=O)N3CCc4ccccc43)cc2)cc1	nt	nt	nt	-3.6	0.55	nt
CCn1c(-c2c[nH]c3ccccc23)n[nH]c1=S	40*	1	0.52	1.1	0.22	0
CCOC(=O)c1c(CN2CCN(Cc3ccccc3)CC2)n(C)c2cc(Br)c(OC)cc12	2	1.4	nt	-7*	0.49	73*
COC(=O)C(NC(=O)c1ccccc1)(Nc1cc(C)cc(C)n1)C(F)(F)F (stereo not drawn)	nt	nt	nt	-4.2*	0.74	nt
CNC(=S)N1N=C(c2ccc(C)cc2)CC1c1ccc(OC)cc1 (stereo not drawn)	-6	1.2	nt	-4.1*	0.63	47*
CCn1c(-c2cc3ccccc3cc2O)n[nH]c1=S	1	2.9*	nt	-1.7	0.5	20
CC(C)[C@@H]1NC(=O)c2cc([N+](=O)[O-])cc(I)c2NCCCC[C@@H](C(=O)NC(CC(=O)O)C(N)=O)NC(=O)[C@H](CO)NC1=O (stereo partly drawn)	nt	nt	nt	-0.019	-0.28	nt
Nc1c(C(=O)NCc2ccc(F)cc2)c2nc3ccccc3nc2n1CCCN1CCOCC1	101*	2*	nt	-2.9	-0.33	73*
Cc1ccc(N(CC(=O)Nc2cc(Cl)ccc2Oc2ccccc2)S(C)(=O)=O)cc1C	-3	1.2	nt	-5.9*	0.96	11
O=C(O)CCC(=O)NC1CCCCC1NC(=O)CCC(=O)O (stereo not drawn)	nt	nt	-0.082	nt	nt	nt
CC(C)Oc1ccc(C(CC(=O)NCc2ccco2)c2ccccc2)cc1 (stereo not drawn)	-1	0.8	nt	-3.9*	-0.085	6
COc1ccc(-n2nc(C(=O)NCC(=O)NCc3ccco3)c3ccccc3c2=O)cc1	0	0.9	0.55	0.6	0.89	-5
O=C(c1ccc(Cl)c(F)c1F)N1CCCC1	-6	1.1	0.69	nt	-0.1	12
CCc1ccc(/C=N/NC(=O)c2cc(-c3ccccc3OC)nc3ccccc23)s1	9	1.6	nt	-1.4	-0.18	75*
COc1cccc(CSc2nc3ccccc3cc2C=O)c1	33*	1.1	nt	-0.76	0.031	51*
C1=C(CCNCC2CCCCC2)CCCC1	-5	1	nt	nt	nt	15
COc1ccccc1NC(=O)CSc1nnnn1Cc1ccccc1	-4	0.8	1.1	-0.48	1.5	6
Cc1ccc(C(=O)C2CCN(CC(=O)Nc3ccc4c(c3)OCCO4)CC2)cc1	-5	1.6	0.0053	-0.66	0.0075	6
CCOC(=O)Cn1c(=S)[nH]c2c(oc3ccc(Cl)cc32)c1=O	-9	1	nt	0.52	0.099	24
COC(=O)c1ccc(CSc2nnc(Nc3ccccc3OC)s2)o1	-2	0.9	-0.28	-1.3	3.5*	4
N#C/C(=C1\CCCN1)c1nc2ccccc2c(=O)[nH]1	2	1	0.53	-0.95	0.075	17

Assay outcomes (PubChem)
